Assay outcomes as filed in PubChem BioAssay.
Cav3 T inh = inhibitors of human Cav3.2 T-type calcium channel. O95180. Cav3.2-expressing cells, Fluo-4 calcium fluorescence FDSS; hits give low values. B-score at 10 µM. 100,000 tested, 4% active. AID 449739;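 active = single-dose well whose peak fluorescence ratio is a statistical outlier from its plate by either plate-standardised score or position-corrected B-score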
PostGolgi ctrl = inhibits growth of the yeast control strain | efflux-deficient yeast background strain, growth absorbance A615, 16 h | inhibition, % at 10 µM | 98,000 tested, 5% active | AID 738
DAT uptake mod = modulates human dopamine transporter uptake under cocaine; Q01959; LLC-PK1 hDAT cells, [14C]-dopamine uptake with cocaine IC80; actives deviate in either direction; B-score at 10 µM; 110,000 tested, 1.3% active; AID 449768;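 active = Z score or B-score, a plate-position-corrected score, falls beyond the plate's 99.7% confidence bounds, in either direction; inactive = both scores lie inside the 99.7% bounds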;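 also: scored against the spread of the other compound wells on the same plate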
Target sequence (Q01959 whole entry, looked up): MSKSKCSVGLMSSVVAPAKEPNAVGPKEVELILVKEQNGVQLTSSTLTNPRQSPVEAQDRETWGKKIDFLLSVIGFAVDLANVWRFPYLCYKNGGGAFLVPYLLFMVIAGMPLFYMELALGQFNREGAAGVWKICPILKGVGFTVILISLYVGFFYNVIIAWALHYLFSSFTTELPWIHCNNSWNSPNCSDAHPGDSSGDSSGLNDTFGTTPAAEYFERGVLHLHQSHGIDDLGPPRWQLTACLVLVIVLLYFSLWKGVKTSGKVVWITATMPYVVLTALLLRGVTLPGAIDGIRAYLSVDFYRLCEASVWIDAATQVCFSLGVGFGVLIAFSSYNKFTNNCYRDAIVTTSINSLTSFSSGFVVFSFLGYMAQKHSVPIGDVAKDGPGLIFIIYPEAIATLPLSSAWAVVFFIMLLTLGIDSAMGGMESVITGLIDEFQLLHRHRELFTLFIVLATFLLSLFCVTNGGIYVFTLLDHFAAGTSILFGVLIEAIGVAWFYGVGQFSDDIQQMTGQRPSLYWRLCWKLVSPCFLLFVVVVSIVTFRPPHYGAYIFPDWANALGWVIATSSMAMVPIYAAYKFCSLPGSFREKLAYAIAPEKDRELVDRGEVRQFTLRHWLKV
TNAP act mid DEA = activators of human TNAP at intermediate phosphate acceptor. 64,000 tested, under 10 active. P05186. purified TNAP, CDP-star luminescence, 100 mM DEA, 30 min; hits give high values; scale: 0 levamisole-inhibited, 1 vehicle-only enzyme. activation factor at 20 µM;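 active = activation factor of at least 2 at 20 µM, relative to controls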
PostGolgi yeast = growth inhibition of a yeast mutant, post-Golgi transport screen; post-Golgi transport phenotypic cell assay; inhibition, % at 10 µM; 98,000 tested, 0.9% active;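 also: yeast cells grown in 1536-well plates; yeast grown about 18 h at 30C before absorbance read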
Smad3 FoxH1 inh = blocks human Smad3 binding to FoxH1 peptide | P84022 | TR-FRET Smad3/Dy647-FoxH1 peptide binding, europium anti-His | inhibition, % at 25 µM | 88,000 tested, 0.29% active | AID 630;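 active = compounds that reduce the energy-transfer binding signal between the protein and its labelled peptide by more than half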;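 also: 0% = Smad3 plus labelled peptide maximal FRET and 100% = peptide-only background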
* = called active by the depositor; nt = not tested or not shown. Most compounds without a hit are left out; they make up all but 8.7% or so of the library. Rule as the data show it, unless noted: active = inhibition above about 30%; inactive = the rest.

SMILES	Cav3 T inh	PostGolgi ctrl	DAT uptake mod	TNAP act mid DEA	PostGolgi yeast	Smad3 FoxH1 inh
COC(=O)c1cc(OC)c(OC)cc1NC(=O)c1ccc(C)cc1	-1.7	27	1.8	nt	0	-11
CCS(=O)(=O)N1CCN(c2ccc([N+](=O)[O-])c(NC(C)c3ccccc3)c2)CC1 (configuration not stated)	nt	44*	-0.73	nt	10	nt
Cc1cc(N2CCN(C3CCCC3)CC2)n2nc(C)c(-c3ccccc3)c2n1	nt	nt	nt	0.9	nt	nt
CCc1nnc(NC(=O)CN2CCN(c3nc(-c4ccccc4)cs3)CC2)s1	-4.1	42*	0.9	0.9	11	-3
CSc1ccc(S(=O)(=O)Nc2ccc(N3CCOCC3)c(Cl)c2)cc1	-3.7	3	0.53	0.9	-15	10
O=C(c1cccc(COc2cccc3ccccc23)c1)N1CCCC1	-3.8	nt	3.7*	nt	nt	-8
CC(=O)Nc1nc(-c2ccccc2)nc(C)c1C(C)=O	-1.4	-8	-8.5*	1	-3	-7
Cc1ccc(O)c(C(=O)CC(=O)c2cccc(F)c2)c1	nt	34*	-0.029	0.8	8	4
COc1cccc(-c2nc(CS(=O)(=O)CC(=O)NCCC(C)C)c(C)o2)c1	-3.1	10	0.0059	1	4	nt
COc1ccc(/C=N/NC(=O)O)cc1	nt	nt	nt	nt	nt	12
Cc1nc2c(-c3ccccc3)c(C)nn2c(C)c1CCC(=O)NC(C)CCc1ccco1 (configuration not stated)	-5.7*	13	0.84	nt	0	-5
CC(=O)N1CCc2cc(NC(=O)c3ccc(C)cc3)ccc21	1.7	14	-0.93	0.9	-6	-11
CCCCCN=C(N)N/N=C/c1c[nH]c2ccc(OC)cc12	nt	nt	3.7*	nt	nt	nt
c1cncc(-c2nc(-c3cccs3)cs2)c1	0.063	11	-0.42	0.8	-1	2
O=C(Nc1ccc2c(c1)OCO2)c1c(F)cccc1F	-3.3*	4	-1	1	13	-1
CCOC(=O)c1nnn(CC(=O)N2N=C(c3cccc4ccccc34)CC2c2ccccc2)c1C(=O)OCC (configuration not stated)	-5.5*	nt	0.77	nt	nt	0
N#Cc1nc(-c2cccs2)oc1NCc1ccc2c(c1)OCO2	-5.6*	13	0.14	0.9	-2	7
Cc1cccc(CS(=O)(=O)Cc2ccc(C(=O)NCC3CCCO3)o2)c1 (configuration not stated)	nt	8	nt	0.8	19	nt
O=S(=O)(c1ccccc1)c1cnc(-c2cccnc2)nc1-c1ccccc1	nt	9	-0.8	nt	-2	nt
CC1=C(C(=O)OCc2ccccc2)C(c2ccccc2OS(=O)(=O)c2ccc(C)cc2)NC(=O)N1CCCC(=O)O (configuration not stated)	-1.1	nt	2.5*	nt	nt	nt
CC(=O)c1cnc(Nc2nc(C)c3cccc(C)c3n2)nc1C	nt	nt	nt	1	nt	1
Cc1ccc(OCCCC(=O)Nc2ccccc2C(F)(F)F)cc1	-0.86	22	-1.3	nt	-3	nt
COc1ccc(CNC(=O)C2CC(c3ccc(OC)cc3)=NO2)cc1 (configuration not stated)	-2.6	22	-3.4*	1	3	4
CCSc1ncc(/C=N/Nc2ccccc2)n1C	-2.2	18	-0.27	nt	6	nt
Cc1cc(C(=O)COC(=O)CCC(=O)c2ccc3c(c2)OCCO3)c(C)n1Cc1ccco1	-4.3	12	0.39	0.9	-1	-5
SMILES	Cav3 T inh	PostGolgi ctrl	DAT uptake mod	TNAP act mid DEA	PostGolgi yeast	Smad3 FoxH1 inh
CCCN(CCC)c1nc(N)nc(-c2cc(Cl)ccc2OC)n1	-1.2	56*	1	nt	9	nt
O=C(Nc1nncs1)C1COc2ccccc2O1 (configuration not stated)	-0.037	6	-0.23	0.9	-4	13
Cc1cc(C)c(N=C2CCCN2Cc2ccccc2)c(C#N)c1	-4.8*	nt	3*	nt	nt	-11
O=[N+]([O-])c1ccc2nc(SCc3ccccc3Cl)sc2c1	-4.1*	12	-0.74	nt	6	nt
O=C1c2cccc3c(Nc4ccccc4Cl)c([N+](=O)[O-])cc(c23)C(=O)N1CCO	-2.2	17	-0.61	nt	45*	nt
NC(=S)Nc1cccc2cccnc12	-0.041	35*	-0.68	nt	11	nt
Fc1cc2nccnc2cc1N1CCSCC1	-0.062	7	-0.87	0.9	9	2
COc1cc2[nH]c(=S)n(CCN3CCOCC3)c(=O)c2cc1OC	1.4	2	0.63	0.9	-2	2
O=[N+]([O-])c1ccc(NCCNS(=O)(=O)c2ccccc2)c(C(F)(F)F)c1	-4.9*	13	1.1	nt	-7	nt
O=C(NCc1cccc(C(F)(F)F)c1)C1CC(c2c(Cl)cccc2Cl)=NO1 (configuration not stated)	-2.2	34*	1	nt	-8	nt
Cc1ccc(CNC(=O)c2ccc(Cn3nc(C)c(Cl)c3C)o2)cc1	-4.7*	100*	2	0.9	104*	-11
COc1cc(OC)cc(C(=O)N2CCN(C(=O)c3cccc(F)c3)CC2)c1	0.35	21	0.22	0.9	-1	4
COc1ccc(CN(C(=O)c2ccco2)c2ccccc2)cc1	-2.1	nt	1.8	nt	nt	11
CCOC(=O)Cn1c(=O)n(C2CCCC2)c(=O)c2ccccc21	nt	-4	-0.46	0.9	22	-2
CC(=O)c1cccc(Nc2nc(-c3cccc([N+](=O)[O-])c3)cs2)c1	0.016	26	-0.0059	nt	2	nt
COc1ccccc1CNC(=O)c1oc2ccc(S(=O)(=O)N3CCCC3)cc2c1C	nt	31*	0.86	0.9	1	0
CCC(C)C(NC(=O)OCc1ccccc1)C(=O)OCN1C(=O)c2ccccc2C1=O (configuration not stated)	-5.1*	1	-0.5	nt	24	1
Cc1ccccc1-c1nnc(NC(=O)c2cc3ccccc3oc2=O)s1	-0.64	nt	-0.098	nt	nt	nt
COc1cccc(/C=C2\N=C(c3c(-c4ccccc4)noc3C)OC2=O)c1	-0.53	2	1.5	nt	3	nt
COc1cccc(C(=O)/C=C/Nc2ccc(S(=O)(=O)Nc3cccc(C(C)=O)c3)cc2)c1	nt	42*	0.53	nt	4	nt
O=C(c1ccco1)N(Cc1ccco1)c1ccc(O)cc1	1.5	0	-0.89	0.9	6	-1
CN1CCN(C(=O)C2=C[C@H](c3coc4ccccc4c3=O)C[C@H](OCc3ccc(CO)cc3)O2)CC1	0.53	nt	1.3	nt	nt	nt
CCCC(C)C(=O)N(Cc1ccccc1)c1ccccn1 (configuration not stated)	0.56	-1	-0.68	nt	-3	-6
O=C(Cc1cccs1)N(Cc1ccco1)C1(C(=O)NC2CCCC2)CCCCC1	-5.2*	26	0.069	0.9	10	9
O=C(Nc1ccc2oc(=O)ccc2c1)c1ccco1	-0.0076	4	-0.02	0.8	15	-1
